# Reference: PubChem BioAssay (NCATS)
# Where “and” joins values, the source holds several entries; their conditions need not be identical. Equal values may be shown once. Results filed as inconclusive are left out. Calls of active or inactive are those of the source. The call rests on the fitted dose curve; in most records, active means well fitted curve in either direction with a large enough effect (not every such curve was filed as active); inconclusive means small, poorly fitted or top-dose-only effect, or another doubt; inactive means flat fitted curve, though single readings scatter.
# Test: AP1 Signaling Pathway (AID 357);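 further: ME-180 reporter cells stimulated with EGF at its EC50 level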
# Settings: ME-180 (cervical carcinoma) AP-1-bla reporter, EGF-induced, beta-lactamase ratio, 5 h; at 17.2 µM (top of the series)
# In short: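 AP-1-bla ME-180 cells, Opti-MEM + 0.5% dialyzed FBS, plated overnight 37 °C. Cpd titration + EC50 EGF, 5 h 37 °C. CCF4 2.5 h RT; ex 405, em 460/530 ratio → %activity, AC50.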
# On the % scale 0 is the no-effect control and ±100 the full control effect.
row,SMILES,"activity change, negative = inhibition"
1,CN/C(=C\[N+](=O)[O-])NCCSCc1ccc(CN(C)C)o1,-3.39% (inactive)
2,CC(C)[N+](C)(CCOC(=O)C1c2ccccc2Oc2ccccc21)C(C)C,12.1% (inactive) and 5.76% (inactive)
3,O=C1CC2(CCCC2)CC(=O)N1CCCCN1CCN(c2ncccn2)CC1,-0.287% (inactive)
4,Nc1nc(N)c2nc(-c3ccccc3)c(N)nc2n1,16.6% (inactive) and 10.9% (inactive)
5,CCCN(CCC)C(=O)C(CCC(=O)O)NC(=O)c1ccccc1 (centres undefined),1.43% (inactive)
6,COc1cc(Cc2cnc(N)nc2N)cc(OC)c1OC,1.37% (inactive)
7,NC(=O)N1c2ccccc2C=Cc2ccccc21,-5.62% (inactive) and 13.4% (inactive)
8,CCCCNc1ccc(C(=O)OCCN(C)C)cc1,-19.5% (inactive)
9,Fc1ccc(C(c2ccc(F)cc2)N2CCN(C/C=C/c3ccccc3)CC2)cc1,-10.9% (inactive)
10,COc1cc(C(=O)OCCCN2CCCN(CCCOC(=O)c3cc(OC)c(OC)c(OC)c3)CC2)cc(OC)c1OC,24.5% (inactive)
11,CCN(CC)CC(=O)Nc1c(C)cccc1C,8.06% (inactive) and 2.56% (inactive) and 5.37% (inactive)
12,COCCc1ccc(OCC(O)CNC(C)C)cc1 (centres undefined),3.62% (inactive)
13,Cc1nnc(SCC2=C(C(=O)O)N3C(=O)[C@@H](NC(=O)Cn4cnnn4)[C@H]3SC2)s1,6.59% (inactive)
14,CCn1nc(C(=O)O)c(=O)c2cc3c(cc21)OCO3,-3.87% (inactive) and 14.9% (inactive)
15,Cc1ccc(S(=O)(=O)NC(=O)NN2CCCCCC2)cc1,-5.47% (inactive) and 3% (inactive)
16,COc1ccc2c(c1OC)C(=O)O[C@@H]2[C@H]1c2c(cc3c(c2OC)OCO3)CCN1C,-3.96% (inactive)
17,COc1ccc([C@@H]2Sc3ccccc3N(CCN(C)C)C(=O)[C@@H]2OC(C)=O)cc1,23.2% (inactive)
18,COCCOC(=O)C1=C(C)NC(C)=C(C(=O)OC(C)C)C1c1cccc([N+](=O)[O-])c1 (centres undefined),-20.8% (inactive)
19,CC(C)(Oc1ccc(CCNC(=O)c2ccc(Cl)cc2)cc1)C(=O)O,3.65% (inactive) and 3.52% (inactive)
